# Assay results: the supplement of paper PMC10037445
# Values joined by “and” are separate entries in the source; they are usually repeats but may differ in a detail not shown here. Equal values may be shown once. ± gives the standard deviation of the averaged measurements. In all, about 2,900 compounds were measured (“IRF Lucia reporter activity, fold change vs agonist alone”: median about 0.9, highest 2% from about 2.8 on). This excerpt belongs to a sample that is enriched for the highest values.
# Legend:
# [1] = system: RAW-Dual; test: IRF Lucia reporter activity, fold change vs agonist alone; cytotoxicity flag (confluency mask): cytotoxic (confluency <70% of control); higher = enhanced IRF activity
# Summary of the method: (§1)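 Library stock was pin-tooled at 50 nL into 384-well plates of RAW-Dual macrophages (50,000 cells/well, DMEM), followed 1 h later by a PRR agonist, and the cells were kept at 37 °C, 5% CO2. Supernatant collected after 20 hours was read for IRF by QuantiLuc luminescence and for NF-κB by QuantiBlue absorbance at 620 nm. Reporter activity is fold change over agonist-alone wells, and a well counted as cytotoxic when its IncuCyte confluency was below 70% of agonist controls in both mask sets.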
# [2] = system: RAW-Dual; test: IRF Lucia reporter activity, fold change vs agonist alone; cytotoxicity flag (confluency mask): not cytotoxic; higher = enhanced IRF activity
# Summary of the method: as §1
# [3] = system: RAW-Dual; test: IRF Lucia reporter activity, fold change vs agonist alone; higher = enhanced IRF activity; details: agonist: MPLA (TLR4) […]
# Summary of the method: as §1
# [4] = agonist: 3'3'-cGAMP (STING) 10 ug/mL
# [5] = library stock concentration (final ~1000-fold dilution): 10 mM, cytotoxicity flag (confluency mask): not cytotoxic
# [6] = library stock concentration (final ~1000-fold dilution): 10 mM, cytotoxicity flag (confluency mask): cytotoxic (confluency <70% of control)
structure (smiles),measurement,setting,value
O=[N+]([O-])c1ccc(Sc2cccc[n+]2[O-])c2nonc12 (library stock concentration (final ~1000-fold dilution): 10 mM),IRF Lucia reporter activity,[1]; [4],0.262
same,IRF Lucia reporter activity,[1]; agonist: LPS (TLR4) 0.1 ug/mL,0.0128
C#CCN(C)CCCOc1ccc(Cl)cc1Cl.Cl (library stock concentration (final ~1000-fold dilution): 10 mM),IRF Lucia reporter activity,[2]; [4],1.06
same,IRF Lucia reporter activity,[2]; agonist: LPS (TLR4) 0.1 ug/mL,1.19
C#CCN(C)CCCOc1ccc(Cl)cc1Cl.Cl,IRF Lucia reporter activity,[3]; [5],1.12
CC12C=CC(=O)NC1CCC1C2CCC2(C)C(C(=O)Nc3cc(C(F)(F)F)ccc3C(F)(F)F)CCC12 (stereo not given) (library stock concentration (final ~1000-fold dilution): 10 mM),IRF Lucia reporter activity,[2]; [4],1.22
same,IRF Lucia reporter activity,[2]; agonist: LPS (TLR4) 0.1 ug/mL,1.38
CC12C=CC(=O)NC1CCC1C2CCC2(C)C(C(=O)Nc3cc(C(F)(F)F)ccc3C(F)(F)F)CCC12 (stereo not given),IRF Lucia reporter activity,[3]; [5],1.08
O=C(Nc1cc(C(F)(F)F)ccc1N1CCCCC1)c1ccncc1 (library stock concentration (final ~1000-fold dilution): 10 mM),IRF Lucia reporter activity,[2]; [4],1.05
same,IRF Lucia reporter activity,[2]; agonist: LPS (TLR4) 0.1 ug/mL,0.874
O=C(Nc1ccc([N+](=O)[O-])cc1Cl)c1cc(Cl)ccc1O,IRF Lucia reporter activity,[3]; [5],0.899
O=C(Nc1cc(C(F)(F)F)ccc1C(F)(F)F)c1cc(Br)ccc1O (library stock concentration (final ~1000-fold dilution): 10 mM),IRF Lucia reporter activity,[1]; [4],0.0368
same,IRF Lucia reporter activity,[1]; agonist: LPS (TLR4) 0.1 ug/mL,4.46
O=C(Nc1cc(C(F)(F)F)cc(C(F)(F)F)c1)c1cc(Cl)ccc1O (library stock concentration (final ~1000-fold dilution): 10 mM),IRF Lucia reporter activity,[1]; [4],0.03 and 0.0207
same,IRF Lucia reporter activity,[1]; agonist: LPS (TLR4) 0.1 ug/mL,3.59 and 3.92
O=C(Nc1cc(C(F)(F)F)ccc1N1CCCCC1)c1ccncc1,IRF Lucia reporter activity,[3]; [5],1.18
CC(ONC(=O)c1cc(C(F)(F)F)cc(C(F)(F)F)c1)C(=O)Nc1ccc(Cl)cc1 (stereo not given) (library stock concentration (final ~1000-fold dilution): 10 mM),IRF Lucia reporter activity,[2]; [4],0.52
same,IRF Lucia reporter activity,[2]; agonist: LPS (TLR4) 0.1 ug/mL,0.52
O=C(Nc1cc(C(F)(F)F)cc(C(F)(F)F)c1)c1cc(Cl)ccc1O,IRF Lucia reporter activity,[3]; [6],3.54 ± 1.7
O=C(Nc1ccc([N+](=O)[O-])cc1Cl)c1cc(Cl)ccc1O (library stock concentration (final ~1000-fold dilution): 10 mM),IRF Lucia reporter activity,[2]; [4],0.354
same,IRF Lucia reporter activity,[2]; agonist: LPS (TLR4) 0.1 ug/mL,2.53
CC1CC(C(=O)O)C2CCC3(C)C(=CCC4C5(C)CCC(O)C(C)(C)C5CCC43C)C2C1C (stereo not given),IRF Lucia reporter activity,[3]; [5],1.06
CC1CC(C(=O)O)C2CCC3(C)C(=CCC4C5(C)CCC(O)C(C)(C)C5CCC43C)C2C1C (stereo not given) (library stock concentration (final ~1000-fold dilution): 10 mM),IRF Lucia reporter activity,[2]; [4],0.973
same,IRF Lucia reporter activity,[2]; agonist: LPS (TLR4) 0.1 ug/mL,1.12
Cc1[nH]c(C=C2C(=O)Nc3ccc(F)cc32)c(C)c1C(=O)NCCN1CCCC1 (library stock concentration (final ~1000-fold dilution): 2 mM),IRF Lucia reporter activity,[2]; [4],0.0313
same,IRF Lucia reporter activity,[2]; agonist: LPS (TLR4) 0.1 ug/mL,0.194
Cc1[nH]c(C=C2C(=O)Nc3ccc(F)cc32)c(C)c1C(=O)NCCN1CCCC1,IRF Lucia reporter activity,"[3]; library stock concentration (final ~1000-fold dilution): 2 mM, cytotoxicity flag (confluency mask): not cytotoxic",0.869
CC(c1ncncc1F)C(O)(Cn1cncn1)c1ccc(F)cc1F (stereo not given) (library stock concentration (final ~1000-fold dilution): 10 mM),IRF Lucia reporter activity,[2]; [4],1.11
same,IRF Lucia reporter activity,[2]; agonist: LPS (TLR4) 0.1 ug/mL,0.893
CC(c1ncncc1F)C(O)(Cn1cncn1)c1ccc(F)cc1F (stereo not given),IRF Lucia reporter activity,[3]; [5],0.639
CC1Cc2c([nH]c3ccccc23)C(c2c(F)cc(/C=C/C(=O)O)cc2F)N1CC(C)(C)F (stereo not given) (library stock concentration (final ~1000-fold dilution): 10 mM),IRF Lucia reporter activity,[2]; [4],1.14
same,IRF Lucia reporter activity,[2]; agonist: LPS (TLR4) 0.1 ug/mL,1.23
Cl.O=C(NC1CCNCC1)c1n[nH]cc1NC(=O)c1c(Cl)cccc1Cl (library stock concentration (final ~1000-fold dilution): 10 mM),IRF Lucia reporter activity,[1]; [4],0.0898
same,IRF Lucia reporter activity,[1]; agonist: LPS (TLR4) 0.1 ug/mL,0.581
CS(=O)(=O)O.CS(=O)(=O)O.Cc1ccc(C(=O)Nc2ccc(CN3CCN(C)CC3)c(C(F)(F)F)c2)cc1C#Cc1cnc2[nH]ncc2c1 (library stock concentration (final ~1000-fold dilution): 10 mM),IRF Lucia reporter activity,[1]; [4],0.00912
same,IRF Lucia reporter activity,[1]; agonist: LPS (TLR4) 0.1 ug/mL,0.0192
CS(=O)(=O)O.CS(=O)(=O)O.Cc1ccc(C(=O)Nc2ccc(CN3CCN(C)CC3)c(C(F)(F)F)c2)cc1C#Cc1cnc2[nH]ncc2c1,IRF Lucia reporter activity,[3]; [6],0.0201
COc1ccc(-c2cc3c(C)nc(N)nc3n(C3CCC(OCCO)CC3)c2=O)cn1 (stereo not given),IRF Lucia reporter activity,[3]; [6],0.387
COc1ccc(-c2cc3c(C)nc(N)nc3n(C3CCC(OCCO)CC3)c2=O)cn1 (stereo not given) (library stock concentration (final ~1000-fold dilution): 10 mM),IRF Lucia reporter activity,[1]; [4],0.282
same,IRF Lucia reporter activity,[1]; agonist: LPS (TLR4) 0.1 ug/mL,0.508
CCOC(=O)c1cnc2ccc(-c3cncc(NS(=O)(=O)c4ccccc4)c3)cn12,IRF Lucia reporter activity,[3]; [6],4.46
CCOC(=O)c1cnc2ccc(-c3cncc(NS(=O)(=O)c4ccccc4)c3)cn12 (library stock concentration (final ~1000-fold dilution): 10 mM),IRF Lucia reporter activity,[1]; [4],0.284
same,IRF Lucia reporter activity,[1]; agonist: LPS (TLR4) 0.1 ug/mL,4.78
Nc1nc2cc(-c3ccc4ncc(C(=O)N5CCOCC5)n4c3)ccc2o1 (library stock concentration (final ~1000-fold dilution): 10 mM),IRF Lucia reporter activity,[2]; [4],0.343
same,IRF Lucia reporter activity,[2]; agonist: LPS (TLR4) 0.1 ug/mL,1.04
COCCNCCc1cccc(Nc2ncc3c(n2)-c2ccccc2C(c2ccccc2F)C3)c1 (stereo not given) (library stock concentration (final ~1000-fold dilution): 10 mM),IRF Lucia reporter activity,[1]; [4],0.0166
same,IRF Lucia reporter activity,[1]; agonist: LPS (TLR4) 0.1 ug/mL,0.159
CN1CCC(c2c(O)cc(O)c3c(=O)cc(-c4ccccc4Cl)oc23)C1CO.Cl (stereo not given) (library stock concentration (final ~1000-fold dilution): 10 mM),IRF Lucia reporter activity,[1]; [4],0.00862
same,IRF Lucia reporter activity,[1]; agonist: LPS (TLR4) 0.1 ug/mL,0.0242
CN(CC1COCCO1)S(=O)(=O)Nc1ccc2ccc3ncc(-c4cnn(C)c4)cc3c(=O)c2c1 (stereo not given),IRF Lucia reporter activity,[3]; [5],0.63
CN(CC1COCCO1)S(=O)(=O)Nc1ccc2ccc3ncc(-c4cnn(C)c4)cc3c(=O)c2c1 (stereo not given) (library stock concentration (final ~1000-fold dilution): 10 mM),IRF Lucia reporter activity,[2]; [4],0.306
same,IRF Lucia reporter activity,[2]; agonist: LPS (TLR4) 0.1 ug/mL,0.736
COC(=O)C1=COC(OC2OC(CO)C(O)C(O)C2O)C2C1CC(O)C2C (stereo not given) (library stock concentration (final ~1000-fold dilution): 10 mM),IRF Lucia reporter activity,[2]; [4],1.08
same,IRF Lucia reporter activity,[2]; agonist: LPS (TLR4) 0.1 ug/mL,1.3
COC(=O)C1=COC(OC2OC(CO)C(O)C(O)C2O)C2C1CC(O)C2C (stereo not given),IRF Lucia reporter activity,[3]; [5],1.12
